This excerpt belongs to a sample that is enriched for hits.
Pf Dd2 growth = qHTS Primary assay for Inhibitors of Plasmodium falciparum Dd2 growth in vitro | P. falciparum Dd2 growth, SYBR Green, 72 h | Potency, µM (highest dose often 28.9 µM), most hits filed as inhibitors | actives 4.3% (n = 120,000); active = well fitted inhibition curve with a large enough effect; also: nearly all actives have a fitted effect of over 65% in size
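Readout: SYBR Green fluorescence, 485 nm excitation, 535 nm emission, after ~16 h lysis at 37C. Before that, Dd2-infected red cells (2.5% hematocrit) grew 72 h with compound, 29 uM top final concentration.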
Of the large screens only hits and unclear results are named; the others gave an inactive call.

COc1ccc(CCNC(=O)Cc2ccc(N(Cc3ccccc3)C(=O)c3ccco3)cc2)cc1	none
COc1ccc(C2Cn3cnc(-c4nc(-c5ccc(SC)cc5)no4)c3CO2)cc1 (centres undefined)	none
COCCOC1CCOC2(CCN(C(=O)Nc3ccccc3F)CC2)C1 (centres undefined)	Pf Dd2 growth 12.6µM
COc1ccc(C(C(=O)O)N2CCN(c3ccc(F)cc3)CC2)c(OC)n1 (centres undefined)	none
O=C(CN1CCOCC1)N1CCC(c2cc(N3CCCC3)ncn2)CC1	none
COc1ccc(-c2noc(-c3ncn4c3COC(c3ccc(F)cc3)C4)n2)cc1OC (centres undefined)	Pf Dd2 growth 8.91µM
COc1cc2c(cc1OCC1CC1)NC(=O)C21CCN(c2ncc(F)cn2)CC1	none
CCC1c2nccn2CCCN1C(=O)COC (centres undefined)	none
Cn1ccnc1-c1ccc(N2CCC(C(O)Cc3ccccc3)CC2)nn1 (centres undefined)	none
COc1cccc(C(=O)N2CCC3(CC2)OCC(C(=O)NCC(C)C)N3C(=O)c2ccc(F)cc2)c1 (centres undefined)	none
CCCS(=O)(=O)c1nc(S(=O)(=O)c2ccc(C)cc2)c(N(CC)CC)s1	none
NC(=O)Cc1c[nH]c2ncc(-c3cccc(F)c3)cc12	none
CS(=O)(=O)N1CCCN(S(=O)(=O)c2ccccc2)CCC(=O)NCC1	none
COC[C@@H]1CN(C(=O)c2ccc(OC)nc2)C[C@H]1C(N)=O	none
COc1ccc(C(=O)N2CC3(CCN(C)CC3)c3cc(OC)c(OCc4ccccc4)cc32)cn1	none
CCC1c2nccn2CCCN1C(=O)Cn1c(=O)oc2ccccc21 (centres undefined)	Pf Dd2 growth 13µM
O=C(Cc1cccc(F)c1)Nc1ccc2ncnc(N3CCCCC3)c2c1	none
O=C(Cn1cc(S(=O)(=O)Cc2ccccc2F)c2ccccc21)Nc1ccc(F)c(Cl)c1	none
CCN(CC)CCCNc1sc(S(=O)(=O)c2ccccc2)nc1S(=O)(=O)c1ccc(Cl)cc1	Pf Dd2 growth 5.62µM
CC1=NOC2(CCN([S+](=O)([O-])c3cccs3)C2)C1 (centres undefined)	none
CC(=O)N1CCN(C(=O)C[C@@H]2C[C@@H](C(C)C)[C@H](CNC(=O)Nc3cccc(F)c3)C=C2C)CC1	none
COc1cc2c(cc1OC1CCCC1)NC(=O)C21CCN(Cc2ccncc2)CC1	none
CC(C)N1C[C@H](O)C[C@H]1c1nnc2n1CCN(C(=O)CCC1CCCC1)C2	none
Cc1nc2c(c(-c3ccc(O)cc3)n1)CN(C(=O)c1ccc(F)cc1)CCC2	none
CCN(Cc1ccccc1)C(=O)CC1CCCN(c2cn[nH]c(=O)c2)C1 (centres undefined)	none
CC(=O)NC1(C)CN(Cc2ccc(-c3cccc(C(F)(F)F)c3)s2)C1	Pf Dd2 growth 7.1µM
Fc1cccc(CN2CCNc3cc(Nc4ccccc4)ncc3C2)c1	none
CCNC(=O)[C@@H]1C[C@H](NC(=O)c2ccc(OC)o2)CN1Cc1nc(C)no1	none
CCC1Oc2ccc(NC(=O)Cc3ccc(F)cc3)cc2CN(Cc2ccc(Cl)cc2)C1=O (centres undefined)	none
CCOc1ccccc1CNC(=O)c1ccc2c(c1)N(S(C)(=O)=O)CC2	none
Cc1cc(C(=O)N2CCCn3ccnc3C2c2cnn(C)c2)c(C)o1 (centres undefined)	none
N#Cc1ccc(CN2C3CCC2CN(C(=O)Nc2ccccc2F)C3)cc1	none
CC(Cc1ccc2c(c1)OCO2)CN1CCC(CO)(CN2CCCC2)CC1 (centres undefined)	Pf Dd2 growth 5µM
C[C@H]1[C@@H]2[C@@H](O)C([C@H](C)C(=O)NC3CC3)CC[C@@]2(C)CC[C@@H]1NC(=O)c1ccccn1 (some centres undefined)	none
CCN(Cc1ccccc1)Cc1c(O)ccc2oc(C)c(C(=O)Nc3ccccc3C)c12	Pf Dd2 growth 1.1µM
CC(C)=CCn1c(-c2ccccc2Cl)cn2cc(C(=O)NCC(C)O)nc2c1=O (centres undefined)	Pf Dd2 growth 10µM
N#Cc1cccc(NC(=O)O[C@@H]2CO[C@H]3[C@@H]2OC[C@@H]3Nc2nccc(-c3cccc(C#N)c3)n2)c1	none
CCc1ccc2oc(C(=O)Nc3cccc(Cl)c3C)cc(=O)c2c1	none
Cc1ccnc(CC(C)N(C)C(=O)c2cc(-c3cnn(C)c3)nc3ccccc23)c1 (centres undefined)	none
Cc1ccc(CNC(=O)c2ccc3c(c2)N(C(=O)c2ccc(F)cc2)CC3)o1	none
COc1ccccc1-c1nc(-c2nnn3c2COC(c2ccccc2Cl)C3)no1 (centres undefined)	none
Cc1cc(CN(C)C(=O)[C@H]2C[C@@H](C(=O)O)N(C)[C@H]2c2cccc(F)c2F)on1	none
CN1CC(=O)N(c2ccccc2F)Cc2c(NCc3cccc(C(F)(F)F)c3)ncnc21	none
Cc1cccc(CN2CCC(N3CCCC(C(=O)NC4CC4)C3)CC2)c1 (centres undefined)	none
CCCS(=O)(=O)N1CCC(c2noc(-c3ccccc3)n2)C1 (centres undefined)	none
CCCSc1oc(-c2cccs2)nc1S(=O)(=O)c1ccc(C)cc1	none
COc1ccc(-c2noc(CC3CCN(C(=O)CCc4ccccc4)CC3)n2)cc1	Pf Dd2 growth 11.2µM
COc1ccc(C(=O)N2CCc3ccc(C(=O)NCc4ccccc4C)cc32)cc1	none
COCC(=O)N[C@H]1C[C@H]2C(=O)NC[C@@H](CCC(=O)NCc3ccccc3)N2C1	none
CCCCNc1ncc(C(=O)O)c(C)n1	none
CCc1ccc(NC(=O)C2CCCN(S(=O)(=O)c3cccc4nsnc34)C2)cc1 (centres undefined)	none
CN1C(=O)c2cccn2CC1C(=O)NCCc1c[nH]c2ccccc12 (centres undefined)	none
COc1cc(CN2CCC(C)(C#N)CC2)ccc1OCC(O)CN1CCOCC1 (centres undefined)	none
COc1cc(CNCCc2ccc(Cl)cc2)ccc1OCC(O)CN1CCOCC1 (centres undefined)	Pf Dd2 growth 11.2µM
CC(=O)NC1(C)CN(c2cccc(C(F)(F)F)c2)C1	none
CCO[C@H]1CN(C(=O)c2cccc(-c3cccc(F)c3)c2)C[C@@H]1O	none
CCc1ccc(C(=O)N2CCC(Cc3nc(-c4ccc(F)cc4)no3)CC2)cc1	none
O=C(CC1CCCC1)N1[C@H]2CC[C@@H]1c1cnc(-c3ccccc3)nc1C2	Pf Dd2 growth 13µM
C=CCNC(=O)N[C@H]1CO[C@H]2[C@@H]1OC[C@@H]2Nc1nccc(-c2cccc(F)c2)n1	none
CCC(C)c1ccc(OCC(=O)Nc2cccc(-c3nc4ncccc4o3)c2)cc1 (centres undefined)	Pf Dd2 growth 2.5µM
O=C1N(Cc2ccccc2)c2ccccc2C12CCN(Cc1cncs1)C2 (centres undefined)	none
COCCNc1ncnc2onc(-c3ccc(F)cc3)c12	none
CC1(C)CC(NC(=O)c2cc(Cn3cnc4ccccc43)[nH]n2)CC(C)(C)N1	none
C#CCNC(=O)C[C@@H]1C[C@@H](C(C)C)[C@H](CNC(=O)c2ccccn2)C=C1C	none
CC(=O)N1CCC(C2CCN(Cc3cc(F)c(F)cc3F)C2)CC1 (centres undefined)	none
COc1cccc(Nc2sc(C(=O)c3ccc(F)cc3)c(N)c2C(=O)NCc2ccc(Cl)cc2)c1	none
COc1ccccc1C(=O)NC[C@@H]1C=C(C)[C@H](CC(=O)NCc2ccccn2)C[C@H]1C(C)C	none
Cn1cnnc1CC1CCCNC1 (centres undefined)	none
Cc1ccc(NC(=O)C2CCCN(S(=O)(=O)c3cccc4cccnc34)C2)cc1Cl (centres undefined)	none
COc1cccc(NC(=O)NC[C@@H]2C=C(C)[C@H](CC(=O)N3CCN(c4ccccn4)CC3)C[C@H]2C(C)C)c1	Pf Dd2 growth 13µM
Cn1nnnc1C1CCCN(C(=O)Cc2ccccc2)C1 (centres undefined)	none
COc1cc2c(cc1OC)C(COc1ccc(F)cc1)N(C(=O)C(C)C)CC2 (centres undefined)	none

Assay outcomes: PubChem, National Center for Advancing Translational Sciences (NCATS)
